TDP1 cell noCPT = qHTS for Inhibitors of human tyrosyl-DNA phosphodiesterase 1 (TDP1): qHTS in cells in absence of CPT | 420,000 compounds, 15% hits | Potency, µM (highest dose often 46.2 µM), inactives show top-dose activity change, negative = growth inhibition, hits mostly inhibitors | AID 686978, 2013 | DT40 Tdp1-/- hTDP1 cells, no CPT, ATP luminescence, 48 h; note: potency is the fitted concentration of half-maximal effect; nearly all actives have a fitted effect of over 55% in size
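Compound effects on proliferation are scored in DT40 Tdp1-/-;hTDP1 cells in the absence of CPT. ATP levels (CellTiter-Glo luminescence) are recorded after a ≥48 hr, 37 °C incubation.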
HT1080 IDH1KD tx = qHTS for induction of synthetic lethality in tumor cells producing 2HG: qHTS for the HT-1080-IDH1KD cell line | HT-1080 IDH1 knockdown viability, ATP luminescence, 48 h | 360,000 compounds, 2% hits | Potency, µM (highest dose often 46.1 µM), for inactives: top-dose activity, negative = toxicity, most hits filed as cytotoxic;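 note: potency is the fitted concentration of half-maximal effect; 0% = DMSO wells and -100% = cell-free medium wells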
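% activity derives from luminescence (CellTiter-Glo), normalised to DMSO and no-cell wells. HT-1080-IDH1KD cells, 750/well, had 48 h compound exposure at 37 °C.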
IL1B secr inh = qHTS for Inhibitors of Inflammasome Signaling: IL-1-beta AlphaLISA Primary Screen | activity change, % at 57.5 µM | THP-1 LPS/ATP IL-1B secretion, AlphaLISA, 16 h; stronger effect = lower value | 360,000 compounds, 4.7% hits; in the data active = activity change below about -50%; inconclusive = mostly about -30% to -49%
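Secreted IL-1B measured by AlphaLISA bead assay after 16 h compound exposure of THP-1 cells; compounds (final up to 57.5 uM) added 1 h before LPS (250 ng/mL) and ATP (1.25 mM) stimulation; lower signal means less secretion.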
TDP1 cell CPT = qHTS for Inhibitors of human tyrosyl-DNA phosphodiesterase 1 (TDP1): qHTS in cells in presence of CPT; 420,000 compounds, 12% hits; Potency, µM (doses to about 46.2 µM), for the others: at the top dose activity change, negative = growth inhibition, actives largely listed as inhibitors; chicken DT40 Tdp1-/-;hTDP1 cells + 20 nM CPT, ATP luminescence, 48 h; note: potency is the fitted concentration of half-maximal effect; nearly all actives have a fitted effect of over 55% in size
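Cell growth measured by CellTiter-Glo luminescence after a minimum 48 h, 37 C compound exposure with 20 nM CPT in Tdp1-knockout DT40 cells stably expressing hTDP1, seeded 400/well; qHTS titration format.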
HT1080-NT tox = qHTS for induction of synthetic lethality in tumor cells producing 2HG: qHTS for the HT-1080-NT fibrosarcoma cell line | HT-1080-NT fibrosarcoma viability, CellTiter-Glo ATP luminescence, 48 h | 360,000 compounds, 1.6% hits | AID 686970, 2013 | Potency, µM (highest dose often 46.1 µM), for the others: at the top dose activity, negative = less viability, actives largely listed as cytotoxic;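 note: NT is the 2HG producing partner of a matched IDH1 knockdown line; potency is the fitted concentration of half-maximal effect; 0% = DMSO-treated cells and -100% = media-only wells without cells; nearly all actives have a fitted effect of over 55% in size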
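Viability by CellTiter-Glo luminescence after 48 h compound exposure at 37C of HT-1080-NT cells (750/well, RPMI, 5% FBS). % activity scaled between DMSO wells and medium-only wells, then curve-fitted and categorized by curve class.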
The depositor's hits bear a star; i = inactive; ? = inconclusive; . = not tested or not shown. Most compounds without a hit are left out; they make up all but 19% or so of the library. Unless noted, calls come from the whole dose curve; as a rule, active = well fitted curve in the direction sought with a large enough effect; inconclusive = small, poorly fitted or top-dose-only effect, or another doubt; inactive = no such curve, though single readings can be large; an effect the other way counts as inactive or inconclusive. Unless noted, % is set by controls: 0 for no effect and ±100 for the full control effect.

SMILES	TDP1 cell noCPT	HT1080 IDH1KD tx	IL1B secr inh	TDP1 cell CPT	HT1080-NT tox
COCOc1cccc(CN2CCC2(C)C(=O)Nc2cc(OC)ccc2OC)c1 (centres undefined)	?	-17.8%	23.8	25.9µM*	?
O=C(N/N=C/c1cccc([N+](=O)[O-])c1)c1cc[n+](CCO)cc1	5.2%	4.2%	6.6	-3.8%	10.0%
COc1ccc(OCCCC(=O)Nc2cc(S(=O)(=O)N3CCCCC3)ccc2C)cc1	?	-27.7%	-7.1	20.6µM*	-21.6%
CSc1ccc(-c2sc(Nc3ccccc3)n[n+]2-c2ccc(F)cc2)cc1	23.1µM*	-4.2%	25.7	11.6µM*	-12.7%
Cc1ccc(S(=O)(=O)NC(=O)C2(C)CCN2C(=O)C2CCCCC2)cc1 (centres undefined)	-6.7%	11.9%	6.4	16.6%	19.8%
COc1ccccc1CN(C)C(=O)C(NC(=O)Cc1cccc2ccccc12)C(C)C (centres undefined)	23.1µM*	-29.5%	-61.6*	?	-30.1%
CCOc1nc(C#N)nc(N2CCCCC2)n1	14.6µM*	-11.2%	-92.2*	20.6µM*	-9.1%
CN1CCC2(CC1)CCN(C(=O)c1ccncc1)CC2	-0.4%	.	.	6.4%	.
Cc1oc2c(c1C(=O)NCc1cccnc1)C(=O)c1ccccc1C2=O	1.03µM*	2.59µM*	-80.6*	0.92µM*	4.11µM*
CCn1c(CCCOc2ccc(Cl)cc2Cl)nnc1SCC(=O)Nc1cc(F)ccc1C	?	?	-59.4*	?	?
CCN(CC(=O)NC(C)C)C(=O)c1ccc(Cl)cc1	-8.7%	10.3%	13.8	-18.9%	5.5%
CN(C)CCNC(=O)CCCn1c(=O)c2cccn2c2ccccc21	-2.8%	.	.	15.0%	.
CCn1c(SCC(=O)Nc2ccc(N3CCOCC3)cc2)nnc1C1CC1	4.9%	1.4%	2.5	3.9%	0.8%
O=C(CCCc1ccccc1)Nc1ccccc1[N+](=O)[O-]	20.6µM*	-10.8%	4.0	10.3µM*	1.0%
COc1ccc(NC(=O)CSc2nc3sc(C)cc3c(=O)n2C)c(OC)c1	18.4µM*	-12.6%	36.7	?	?
N#CNC(=Nc1cccc(Cl)c1)Oc1ccccc1	-24.7%	1.4%	0.0	?	-3.3%
CNC(=S)N1CCc2cc(OC)c(OC)cc2C1COc1ccc(OC)cc1 (centres undefined)	?	-3.5%	-0.3	-1.8%	-4.5%
COc1cc(C2c3cc4c(cc3C3OC(=O)C2C3CO)OCO4)cc(OC)c1OC (centres undefined)	0.0164µM*	0.0164µM*	50.0	0.0103µM*	0.0103µM*
CCc1ccc(NC(=O)CSc2nccn2-c2cccc(C)c2C)cc1	20.6µM*	.	.	23.1µM*	.
COc1ccc(C2=NN(c3ccccc3)C(c3ccc(OC)c(OC)c3)C2)cc1 (centres undefined)	-10.8%	-16.1%	0.0	-19.0%	2.4%
CC(C)NC(=O)CN1CCN(C(c2ccnc3ccccc23)c2nnnn2-c2ccc3c(c2)OCCO3)CC1 (centres undefined)	-21.8%	5.7%	23.3	-29.5%	14.9%
CSc1ncccc1C(=O)NCc1nnc2ccccn12	10.7%	11.5%	-15.1	-4.8%	15.8%
O=C(c1ccc(CS(=O)(=O)c2c(Cl)cccc2Cl)o1)N1CCCC1	-26.4%	3.2%	4.5	?	-2.5%
CC(C)CC1c2[nH]c3ccccc3c2CCN1C(=O)CCC(=O)N(C)C (centres undefined)	?	2.0%	8.5	-2.4%	-15.8%
Cc1cc(C(=O)NNC(=O)Cc2ccc(Cl)cc2)c(C)o1	-16.8%	-7.1%	-16.4	5.0%	5.3%
SMILES	TDP1 cell noCPT	HT1080 IDH1KD tx	IL1B secr inh	TDP1 cell CPT	HT1080-NT tox
C/C(=N/NC(=O)C1CCCN1C(=O)c1ccc([N+](=O)[O-])cc1)c1ccc(Br)cc1 (centres undefined)	?	24.7%	i	?	15.9%
Cc1cc(C)c(C)c(S(=O)(=O)N2CCC(C(=O)Nc3ccccc3N3CCOCC3)CC2)c1C	14.6µM*	6.9%	-7.3	?	8.0%
CCCOc1cccc(-c2cc(C(=O)N/N=C/c3cccnc3)c3ccccc3n2)c1	8.2µM*	?	i	9.2µM*	-15.8%
CCN(c1ccccc1)S(=O)(=O)c1nnc(NC(=O)C2CCCCC2)s1	-0.6%	.	.	3.2%	.
Cc1ccccc1Nc1c(-c2cccnc2)nc2cccc(C)n12	20.6µM*	-0.3%	3.0	?	-12.4%
Cn1ccc2c(N3CCC3)cc3c(c21)C1CCC3O1 (centres undefined)	?	8.1%	5.7	-11.5%	4.8%
CC(=O)c1ccc(NC(=O)Cn2nc(C(F)(F)F)c3c2CCCC3)cc1	?	.	.	-29.4%	.
CC(C)C(=O)NC(c1ccccc1)c1cc([N+](=O)[O-])c2cccnc2c1O (centres undefined)	?	16.4µM*	34.1	18.4µM*	?
COc1ccc(S(=O)(=O)c2cc(NS(=O)(=O)c3ccc(Cl)cc3)c(C)c(C)c2O)cc1	16.4µM*	.	.	-19.0%	.
CCOc1ccc(CC(=O)NCC(c2cccs2)S(=O)(=O)c2ccc(F)c(C)c2)cc1 (centres undefined)	-12.3%	.	.	-0.1%	.
Cc1ccc(S(=O)(=O)CCC(=O)NC2CCCCC2)cc1	14.6µM*	4.5%	13.1	18.4µM*	10.8%
COCCNC(=O)CSc1ccc(Cl)cc1	-14.5%	-4.3%	0.0	16.1%	-11.5%
COc1ccc(-c2csc(NC(=O)C3CSC4(C)CCC(=O)N34)n2)cc1OC (centres undefined)	-4.4%	-20.6%	-12.9	-7.3%	-13.3%
CC(C)(C)CC(C)(C)N=C1NS(=O)(=O)c2cc([N+](=O)[O-])ccc21	14.6µM*	-4.4%	-13.9	?	-7.0%
CCCC1NC(=O)c2cccnc2-n2c1nc1ccc(C)cc1c2=O (centres undefined)	-19.6%	0.7%	-17.5	14.5%	-0.1%
CCN(CC)c1nc(SCCOC(=O)Nc2ccccc2)nc(N(CC)CC)n1	?	?	-20.1	18.4µM*	?
CC(C)c1ccc(C2c3[nH]c4ccccc4c3C[C@H]3C(=O)N(c4ccccc4C(=O)N4CCC(C(=O)O)CC4)C(=O)N23)cc1 (some centres undefined)	?	-12.0%	36.2	?	-15.3%
CCOC(=O)C1=C(C)NC2=C(C(=O)C(C(=O)OCC)C(c3ccco3)C2)C1c1ccccc1C (centres undefined)	22.4µM*	.	.	20µM*	.
CCOc1ccc(C2CC(=O)Nc3c2c(=O)nc(SCc2ccccc2C)n3C)cc1OC (centres undefined)	5.8µM*	.	.	9.2µM*	.

High-throughput results deposited in PubChem BioAssay by National Center for Advancing Translational Sciences (NCATS).
